Hits are enriched below; roughly 3.4% of the tested compounds scored in any of these assays.
GPR151 activ: activators of human GPR151, primary screen, cell-based, PathHunter beta-arrestin, luminescence | G-protein coupled receptor 151 (Homo sapiens), Q8TDV0 | PathHunter beta-arrestin GPR151 cells | activation, % at 11.2 µM | actives 1% (n = 650,000) | AID 1508602, 2020; in the data active = activation above about 4.9%;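 also: 0% = median of compound wells and 100% = cells with positive control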
MITF inh: MITF inhibitors, primary screen, biochemical, AlphaScreen, human; AlphaScreen MITF homodimerization, bead proximity signal; inhibition, % at 2.6 µM; Microphthalmia-associated transcription factor (Homo sapiens), O75030; actives 0.91% (n = 650,000); in the data active = inhibition above about 50%;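 also: 0% = vehicle wells with protein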
Target sequence (O75030 whole entry, looked up): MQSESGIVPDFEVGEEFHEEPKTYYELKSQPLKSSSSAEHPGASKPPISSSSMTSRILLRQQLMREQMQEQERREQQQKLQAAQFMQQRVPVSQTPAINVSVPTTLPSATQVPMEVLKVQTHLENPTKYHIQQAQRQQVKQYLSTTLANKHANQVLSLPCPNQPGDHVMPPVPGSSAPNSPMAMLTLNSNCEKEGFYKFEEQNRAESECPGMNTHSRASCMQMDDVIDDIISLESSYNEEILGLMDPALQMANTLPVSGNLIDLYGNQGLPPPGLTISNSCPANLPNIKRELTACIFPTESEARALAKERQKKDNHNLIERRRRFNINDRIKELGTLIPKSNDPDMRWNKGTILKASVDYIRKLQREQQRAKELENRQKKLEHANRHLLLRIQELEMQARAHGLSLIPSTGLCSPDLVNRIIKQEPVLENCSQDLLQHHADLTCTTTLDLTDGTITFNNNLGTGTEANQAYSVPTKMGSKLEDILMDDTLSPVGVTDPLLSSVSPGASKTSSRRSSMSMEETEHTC
FBW7 activator: FBW7 E3 ligase activators, primary screen, biochemical, AlphaScreen, human | AlphaScreen FBW7–phospho-cyclin E peptide binding, activator screen | actives 0.13% (n = 650,000) | F-box/WD repeat-containing protein 7 (Homo sapiens), Q969H0 | normalized activity (activation), % at 26.1 µM; in the data active = normalized activity above about 1.9%;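 also: purified mutant Fbw7 with reduced substrate affinity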
TEAD-YAP block: TEAD-YAP interaction inhibition, primary screen, TEAD-YAP interaction inhibitor project, luminescence, HEK-TIYL cells; actives 1.4% (n = 640,000); inhibition, % at 9.12 µM; AID 1259422, 2018; TEAD-Gal4/YAP UAS-luciferase luminescence; in the data active = inhibition above about 32%;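 also: 0% = median of test compound wells and 100% = reference inhibitor wells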
* = called active by the depositor; ! = not confirmed by another sample.

SMILES	GPR151 activ	MITF inh	FBW7 activator	TEAD-YAP block
N#C/C(=C\c1ccc(Cl)cc1)C(=O)OCC(=O)N1CCCCC1	-1	14	0	-6
COc1ccc(-c2cnc3ccc(NCc4ccc(F)cc4)nn23)c(OC)c1	1	-3	0	-9
C=CCN1C(=O)C2(c3ccccc31)c1c(oc3ccccc3c1=O)C(=O)N2CCCO (centres undefined)	1	14	0	6
COc1cc(OC)cc(C(=O)c2c(N)sc3c2CCC(C)C3)c1 (centres undefined)	1	-5	0	54*
CC(C)C(=O)N1CCN(c2ccc(NC(=O)C(Cl)(Cl)Cl)cc2Cl)CC1	1	3	0	6
CCC(CC)C(=O)Nc1cccc(Br)c1	1	4	0	-4
COc1ccc(I)cc1S(=O)(=O)N1CCN(Cc2ccccc2)CC1	1	3	0	4
COC(=O)c1cccc2c1N[C@@H](c1ccc(C(=O)O)cc1)[C@H]1CC=C[C@@H]21	-2	59*	0	11
NC(=O)c1c(Cl)nsc1S(=O)(=O)Cc1ccccc1	-2	-1	0	46*
COc1ccc(CCNc2ccnc(N3CCOCC3)n2)cc1	2	-10	0	2
CNC(=O)c1ccccc1Nc1cc(Nc2ncccn2)ncc1C(F)(F)F	-1	21	0	24
CCOc1ccc(S(=O)(=O)n2cnc3ccccc32)cc1C	0	9	0	1
CCCCCNC(=O)c1ccc2c(c1)ncn2-c1cccc(F)c1	0	-2	0	-14
Cc1cc2ncn(C(=O)c3c(-c4c(Cl)cccc4Cl)noc3C)c2cc1C	0	9	2.4*	-10
N#CCSc1ccc2nnc(-c3ccccn3)n2n1	0	7	3.8*	-8
COc1ccc2oc(C)c(C(=O)c3oc4ccccc4c3N)c2c1	-1	-3	0	34*
O=C(c1ccc(S(=O)(=O)c2ccc(Br)cc2)c([N+](=O)[O-])c1)N1CCCCCC1	1	15	0	35*
O=C(Nc1ccncc1)c1ccc(COc2ccccc2Cl)cc1	-4	16	1	60*
COc1cccc(CN2CCc3nc(-c4ccccn4)nc(N4CCCC4)c3C2)c1	0	12	-1	41*
CCOC(=O)c1sc(N/N=C/c2ccccc2O)nc1C	1	7	0	49*
O=C(c1ccc(S(=O)(=O)c2ccccc2Cl)c([N+](=O)[O-])c1)N1CCN(Cc2ccccc2)CC1	2	8	0	33*
CC(=O)NCC1CCC2(CCN(Cc3ccc4ccccc4c3)CC2)O1 (centres undefined)	0	-5	0	-7
O=C(CCSCc1cccc(F)c1)NC1CCCC1	2	-8	0	3
COC(=O)C1=C(C)N(C)C(=O)NC1c1ccc(C(=O)OC)cc1 (centres undefined)	1	15	0	2
CC(=O)c1cccc(S(=O)(=O)NCc2ccco2)c1	0	7	0	-22
SMILES	GPR151 activ	MITF inh	FBW7 activator	TEAD-YAP block
CCc1c(C(=O)N/N=C/c2ccc(O)cc2O)nnn1-c1nonc1N	-2	0	0	76*
CCN1CCN(CCOc2ccccc2CO)CC1	0	39	-1	7
COc1ccccc1C(=O)Nc1ccc2nc(N3CCN(c4ncccn4)CC3)cc(C)c2c1	0	-7	0	25
COc1ccccc1-c1nnc(SCC(=O)Nc2ccc(Br)cn2)o1	1	4	0	34*
CCOc1ccccc1NC(=O)COc1ccc(F)cc1	0	-3	0	-10
COc1cc(NS(=O)(=O)c2ccccc2)c(OC)cc1Cl	1	-4	0	3
NC(=S)NNc1cccc2cccnc12	0	74*!	0	2
Cc1ccc(NCCCC(=O)N/N=C/c2ccco2)cc1	-1	-5	0	3
O=C1CSc2ccc(C(=O)N3CCN(c4cccc(C(F)(F)F)c4)CC3)cc2N1	0	2	0	52*
N#Cc1ccc(C(=O)Nc2ccc(Br)cc2)c(F)c1	1	6	0	-51
CCS(=O)(=O)c1ncc(Cl)c(C(=O)Nc2cc(C)ccc2C)n1	0	2	0	-9
COC(=O)c1cc(Nc2ccc3c(c2)OCO3)c2cc(C)ccc2n1	0	-11	0	13
COc1ccccc1N1CCN(c2ncc(C(=O)NCc3cccnc3)c3ccccc23)CC1	0	-11	0	37*
N#C/C(=C\c1ccc(N2CCOCC2)cc1)c1nc2ccccc2s1	-1	15	0	39*
COC(=O)Cn1c(SCC(=O)Nc2nccs2)nc2ccsc2c1=O	2	15	0	1
CC(=O)N1CCc2c(sc(NC(=O)Cc3cccc4ccccc34)c2C#N)C1	0	-3	0	54*
Cc1cc(/C=C2\SC(=O)N(C)C2=O)c(C)n1-c1ccc(O)cc1	0	11	0	79*
O=C(NC(=S)Nc1ccc(Cl)cn1)c1ccccc1[N+](=O)[O-]	-1	21	0	-12
Nc1cccc(-c2nc(NCCc3ccc(O)cc3)c3ncn(-c4ccccc4)c3n2)c1	-1	0	0	38*
Cc1onc(-c2ccccc2)c1C(=O)OCC(=O)Nc1c(C)n(C)n(-c2ccccc2)c1=O	-2	5	1	3
COc1ccc(OC)c(C(=O)COc2ccccc2C#N)c1	0	19	0	41*
Cc1cccc(NC(=O)COc2ccc(Cl)cc2Cl)c1	-1	-4	0	-24
COc1cc(Nc2cc(N3CCN(C(=O)c4ccco4)CC3)c3noc4c3c2C(=O)c2ccccc2-4)cc(OC)c1OC	-2	9	0	40*
NS(=O)(=O)c1ccc(CNC(=S)Nc2ccc(Br)cc2Cl)cc1	4	7	0	-6
COc1ccccc1-n1c(=O)[nH]c2c(C(N)=O)nc(-c3cccc(Cl)c3)nc21	-2	16	1	-1
SMILES	GPR151 activ	MITF inh	FBW7 activator	TEAD-YAP block
CCC(C)(C)NC(=O)CN(C(=O)CCC(=O)Nc1ccccn1)c1cc(C)ccc1C	-1	-8	0	-2
O=C(c1cccnc1)N1CCN(Cc2ccccc2)CC1	1	47	0	9
O=C(Nc1ccc(Nc2nccc(-c3ccc4nc(C5CC5)[nH]c(=O)c4c3)n2)cc1)N1CCCC1	1	39	2	-16
Fc1cc(-c2nc(Nc3ccc(-n4cnc(N5CCOCC5)n4)cc3)ncc2F)cc(N2CCOCC2)c1	0	1	0	14
CCCCc1ccc(-c2nc(C=Nc3cccc(Cl)c3)c(O)o2)cc1	-1	-9	0	5
COc1ccc(/C=C2\SC(=Nc3ccc(F)cc3)NC2=O)cc1O	1	22	0	52*
CCS(=O)(=O)N1CCN(Cc2ccc(OC)cc2OC)CC1	0	42	0	7
